Measurements as given in the supplement of paper PMC4206461.
Values without a mark were called inactive.

Columns and labels:
[1] = system: Pseudomonas aeruginosa PA14 dppA1-A5 penta mutant + pBBR5.DppA1 (PA14_58350); experiment: respiration area under curve with compound as sole nitrogen source, 24 h (OmniLog AUC (arbitrary units)); higher = more respiration / better utilisation as nitrogen source, active = 2000 or more
Method: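 Biolog Phenotype MicroArray plates PM6-PM8: each di/tripeptide is the sole nitrogen source. Tetrazolium reduction was read in the OmniLog for 24 h at 37°C and summarised as area under the respiration curve (arbitrary units). Values below 2000 count as no respiration. Strain is the SBP penta mutant complemented with DppA1 on a plasmid under its native promoter. Lys/His/Cys peptides are excluded.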

[2] = system: Pseudomonas aeruginosa PA14 wild type; experiment: as above
Method: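 Biolog Phenotype MicroArray plates PM6-PM8: each di/tripeptide is the sole nitrogen source (IF-0 medium with succinate/ferric citrate and dye mix A). Tetrazolium reduction was read in the OmniLog every 15 min for 24 h at 37°C and summarised as area under the respiration curve (arbitrary units). The paper counts values below 2000 as no respiration and above 8000 as solid respiration. Replicate datasets are averaged.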

[3] = system: Pseudomonas aeruginosa PA14 dppBCDF deletion mutant; experiment: respiration area under curve with compound as sole nitrogen source, 24 h (OmniLog AUC (arbitrary units)); higher = more respiration / better utilisation as nitrogen source, active = 2000 or more; extreme values may be limits of the assay
Method: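 Biolog Phenotype MicroArray plates PM6-PM8: each di/tripeptide is the sole nitrogen source. Tetrazolium reduction was read in the OmniLog every 15 min for 24 h at 37°C and summarised as area under the respiration curve (arbitrary units). Values below 2000 count as no respiration. Strain is the dipeptide ABC transporter deletion mutant.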

Row | SMILES | respiration area under curve [1] | respiration area under curve [2] | respiration area under curve [3]
1 | CC(C)C[C@H](NC(=O)[C@@H](N)Cc1ccc(O)cc1)C(=O)O (plate: PM7) | 6720 (active) | 7880 (active) | 5310 (active)
2 | CSCC[C@H](NC(=O)[C@H](C)N)C(=O)O (plate: PM8) | 6710 (active) | 6360 (active) | 2300 (active)
3 | C[C@H](NC(=O)[C@@H](N)Cc1c[nH]c2ccccc12)C(=O)O (plate: PM7) | 2360 (active) | – | 744
4 | N[C@@H](CC(=O)O)C(=O)N[C@@H](CCC(=O)O)C(=O)O (plate: PM6) | 437 | 291 | 0
5 | N[C@@H](Cc1c[nH]c2ccccc12)C(=O)N[C@@H](CCC(=O)O)C(=O)O (plate: PM7) | – | 633 | 0
6 | NCC(=O)NCC(=O)O (plate: PM6) | – | 3270 (active) | 98.5
7 | N[C@@H](CC(=O)O)C(=O)NCC(=O)O (plate: PM8) | – | 4290 (active) | 0
8 | CC(C)[C@H](NC(=O)[C@@H](N)CCC(=O)O)C(=O)O (plate: PM6) | – | 5390 (active) | 0
9 | NCC(=O)NCC(=O)NCC(=O)O (plate: PM8) | – | 7740 (active) | 5.75
10 | CC(C)C[C@H](NC(=O)[C@H](CC(C)C)NC(=O)[C@@H](N)CC(C)C)C(=O)O (plate: PM8) | 3090 (active) | – | –
11 | C[C@@H](O)[C@H](N)C(=O)NCC(=O)O (plate: PM7) | – | 8140 (active) | 0.75
12 | CC(C)C[C@H](NC(=O)[C@@H](N)CC(=O)O)C(=O)O (plate: PM6) | – | 2690 (active) | 0
